A short description of test [1]: compounds binding Alexa647 anti-His antibody – biochemical, small-molecule microarray, 635 nm fluorescence, artefact control for SMM control protein annotation, primary screen (AID 1128).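 Note: score merges feature fluorescence with signal-to-noise for each printed compound spot.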 The following applies: higher = more signal.
In test [2] the test system is Human papillomavirus type 1a E7 protein (residues 1-88). As to the kind of experiment: HPV1a E7 small-molecule binders, primary screen, biochemical, small-molecule microarray, residues 1-88, 635 nm (AID 1129). Particulars: small-molecule microarray binding, fluorescence 635 nm; higher = more signal.
Test [3] has as its target Focal adhesion kinase 1 (Homo sapiens) (UniProt Q05397). The test is described as follows: PTK2 protein binding on printed compound slides – biochemical, small-molecule microarray, 635/667 nm fluorescence, BSA, DTT, primary screen (AID 1130).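 Note: composite of spot emission at 667 nm and signal to noise over triplicate slides.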 The following applies: 635 nm fluorescence, higher = more signal.
For test [4], the system named is Fibrinogen (Alexa647-labelled). As to the kind of experiment: Alexa647-fibrinogen binding to printed small molecules – biochemical, small-molecule microarray, 635/667 nm fluorescence, artefact control for SMM control-protein annotation, profiling panel (AID 1131).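 Note: z-score merges 667 nm fluorescence with per-spot signal-to-noise over triplicate slides.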 Particulars: fibrinogen-A647 binding fluorescence, higher = more signal.
In test [5] the target is Follistatin (Homo sapiens) (UniProt P19883). As to the kind of experiment: FST protein binding to printed compounds – biochemical, small-molecule microarray, 635/667 nm fluorescence, primary screen (AID 1132). Particulars: 635 nm fluorescence, higher = more signal.
The target of test [6] is Fibroblast growth factor 2 (Homo sapiens) (UniProt P09038). The test is described as follows: basic fibroblast growth factor binding to printed compounds – biochemical, small-molecule microarray, 635/667 nm fluorescence, primary screen (AID 1133). The following applies: FGF2, fluorescence 635/667, higher = more signal.
The nature of test [7]: JC-1 mitochondrial potential readout, lung cancer cells – cell-based, A549, JC-1 fluorescence, basal, 24 h, 100 nL, profiling panel (AID 1138).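 Note: A549 lung adenocarcinoma cells under basal conditions with no added stimulus; test concentration not given here.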 The following applies: higher = more signal.
The test system of test [8] is Lefty1. As to the kind of experiment: Lefty1 protein binding to printed compounds – biochemical, small-molecule microarray, 635/667 nm fluorescence, primary screen (AID 1139). The following applies: fluorescence 635/667, higher = more signal.
In test [9] the test system is wheat germ agglutinin (Triticum aestivum), Alexa647-labelled. The test is described as follows: Alexa647-WGA lectin binding to printed small molecules – biochemical, small-molecule microarray, 635/667 nm fluorescence, artefact control for SMM control-protein annotation, profiling panel (AID 1140).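 Note: score merges 667 nm feature emission with signal to noise over triplicate slides.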 Particulars: WGA-A647 binding, 635 nm fluorescence, higher = more signal.

The target in test [10] is Luciferin 4-monooxygenase (Photinus pyralis) (UniProt P08659). The test is described as follows: inhibition of purified Photinus pyralis luciferase – biochemical, luminescence, purified enzyme, 2006 set, primary screen (AID 1141).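 Note: cell-free assay with purified firefly luciferase at 100 ng per well in PBS; test concentration not given here.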 Particulars: purified firefly luciferase, SteadyGlo luminescence, 30 min; higher = more signal, called active from +8 up or from −8 down.

Active and inactive are the calls of the source.

Fibroblast growth factor 2 (Homo sapiens), sequence (P09038 whole entry, looked up): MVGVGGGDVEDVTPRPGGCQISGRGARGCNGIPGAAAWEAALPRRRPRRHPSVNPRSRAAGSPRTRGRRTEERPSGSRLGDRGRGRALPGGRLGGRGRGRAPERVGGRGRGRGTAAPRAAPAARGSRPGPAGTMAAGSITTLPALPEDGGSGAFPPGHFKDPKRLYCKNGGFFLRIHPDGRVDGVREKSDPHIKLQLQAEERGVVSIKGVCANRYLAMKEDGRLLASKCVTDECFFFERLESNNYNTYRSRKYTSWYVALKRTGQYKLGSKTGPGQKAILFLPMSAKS
Follistatin (Homo sapiens), sequence (P19883 whole entry, looked up): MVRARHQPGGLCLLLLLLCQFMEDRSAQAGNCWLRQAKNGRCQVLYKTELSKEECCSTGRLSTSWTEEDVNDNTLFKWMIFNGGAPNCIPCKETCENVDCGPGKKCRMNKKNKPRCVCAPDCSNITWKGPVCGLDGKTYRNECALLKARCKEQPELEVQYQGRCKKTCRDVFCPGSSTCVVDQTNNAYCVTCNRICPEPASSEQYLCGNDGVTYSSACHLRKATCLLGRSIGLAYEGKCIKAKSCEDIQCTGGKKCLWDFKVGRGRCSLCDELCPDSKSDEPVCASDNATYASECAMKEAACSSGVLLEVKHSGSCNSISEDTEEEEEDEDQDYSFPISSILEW
Luciferin 4-monooxygenase (Photinus pyralis), sequence (P08659 whole entry, looked up): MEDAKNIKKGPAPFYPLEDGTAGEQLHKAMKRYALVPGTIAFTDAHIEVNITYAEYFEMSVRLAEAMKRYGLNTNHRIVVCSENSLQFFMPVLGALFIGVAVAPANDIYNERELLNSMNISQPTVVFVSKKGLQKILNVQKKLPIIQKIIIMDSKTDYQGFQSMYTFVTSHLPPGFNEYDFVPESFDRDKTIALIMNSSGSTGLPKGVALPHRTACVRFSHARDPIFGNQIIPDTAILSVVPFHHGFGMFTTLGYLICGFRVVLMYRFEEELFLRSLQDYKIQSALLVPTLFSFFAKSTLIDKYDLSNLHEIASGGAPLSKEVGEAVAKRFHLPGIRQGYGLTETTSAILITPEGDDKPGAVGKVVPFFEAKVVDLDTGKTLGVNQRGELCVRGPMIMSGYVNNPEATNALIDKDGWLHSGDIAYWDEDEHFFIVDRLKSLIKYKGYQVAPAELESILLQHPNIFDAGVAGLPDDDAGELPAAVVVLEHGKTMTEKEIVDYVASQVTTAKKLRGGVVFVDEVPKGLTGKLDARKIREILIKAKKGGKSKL
Focal adhesion kinase 1 (Homo sapiens), sequence (Q05397 whole entry, looked up): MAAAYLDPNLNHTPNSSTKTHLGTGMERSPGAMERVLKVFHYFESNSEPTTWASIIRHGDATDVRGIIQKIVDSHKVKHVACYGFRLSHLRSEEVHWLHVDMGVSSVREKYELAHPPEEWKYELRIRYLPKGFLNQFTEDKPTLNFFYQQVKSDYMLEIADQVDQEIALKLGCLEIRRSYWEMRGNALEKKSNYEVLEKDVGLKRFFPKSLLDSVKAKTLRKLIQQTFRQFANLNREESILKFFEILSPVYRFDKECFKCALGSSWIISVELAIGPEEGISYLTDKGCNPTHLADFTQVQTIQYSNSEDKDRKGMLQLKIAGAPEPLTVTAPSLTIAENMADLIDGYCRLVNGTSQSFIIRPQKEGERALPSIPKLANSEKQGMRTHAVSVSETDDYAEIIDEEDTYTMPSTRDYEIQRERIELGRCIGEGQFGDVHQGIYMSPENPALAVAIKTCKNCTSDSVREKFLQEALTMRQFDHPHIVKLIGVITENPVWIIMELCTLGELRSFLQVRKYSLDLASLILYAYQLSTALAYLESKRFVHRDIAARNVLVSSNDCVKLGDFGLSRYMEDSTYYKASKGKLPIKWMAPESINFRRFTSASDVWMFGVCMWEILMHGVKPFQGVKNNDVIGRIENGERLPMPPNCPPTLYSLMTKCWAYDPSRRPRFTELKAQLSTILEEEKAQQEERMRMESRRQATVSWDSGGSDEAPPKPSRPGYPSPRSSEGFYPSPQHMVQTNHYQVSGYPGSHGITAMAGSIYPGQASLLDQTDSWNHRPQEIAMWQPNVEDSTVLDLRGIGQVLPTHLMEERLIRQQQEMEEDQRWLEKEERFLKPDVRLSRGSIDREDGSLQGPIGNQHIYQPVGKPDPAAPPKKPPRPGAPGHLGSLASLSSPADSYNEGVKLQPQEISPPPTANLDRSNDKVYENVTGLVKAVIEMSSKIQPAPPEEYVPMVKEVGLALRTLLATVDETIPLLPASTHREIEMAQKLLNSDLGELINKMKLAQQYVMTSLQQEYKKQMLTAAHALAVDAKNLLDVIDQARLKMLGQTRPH

Turning to `O=C(CCN1CCOCC1)c1cccc(O)c1`, the composite z-score came to 1.52 in test [1]; 0.854 in test [2]; 0.531 in [3]; 0.884 in test [4]; 1.35 in test [5]; 1.55 in test [6]. Besides, the composite z-score in test [8] amounted to 1.41; in [9] it was 1.07. Moreover, the z-score was 0.574 in [7] and 0.618 (inactive) in test [10].

With `O=C/C=C/c1ccc2c(c1)OCO2`, the composite z-score in test [1] was 1.33; in test [2], 0.128; in test [3], 0.247; in test [4] it was -0.696; in [5], 0.952; in test [6], 0.398. Also, the values for the composite z-score in test [8] and in [9] were 0.401 and -0.273, respectively. The z-score in test [7] is 0.231; in test [10], -1.04 (inactive).

In the case of `C=C[C@H](C)[C@@H](O)c1ccc(O)c2ccccc12`, the composite z-score was 1.25 in test [1]; -0.655 in [2]; -0.432 in [3]; -0.407 in [4]; 1.05 in test [5]; 0.944 in test [6]. The composite z-score in test [8] was 0.246; in [9], 0.545. For the same molecule, the z-score in test [7] is -0.401; in test [10], -0.322 (inactive).

As to `C=C(CCCC)C(=O)CC[C@H](OC(=O)c1cccnc1)c1cccc(OCCO)c1`, the composite z-score in test [1] is 0.637; in test [2], -0.395; in [3] it was -0.262; in [4] it was -0.847; in test [5], 0.254; in test [6], 0.275. Besides, the composite z-score in test [8] is 0.563; in test [9], -0.288. Moreover, the values for the z-score in test [7] and in [10] were 1.28 and -1.2 (inactive), respectively.

Turning to `O=C1C2C=CC(C(O)c3ccc(F)cc3)N(Nc3ccccc3)C2C(=O)N1c1ccccc1` (stereo not given), the composite z-score in test [1] is 1.33; in test [2] it was 1.22; in [3] it was 0.734; in test [4], 0.266; in [5], -0.143; in test [6] it was -0.762. Besides, the composite z-score in test [8] is -0.233; in [9], 0.684. The results for the z-score in [7] and in [10] were -0.101 and 0.165 (inactive), respectively.

On to `C=CCNC(=O)[C@@H]1[C@H]2C(=O)O[C@H](c3ccccc3)[C@H](c3ccccc3)N2[C@H](c2ccccc2OCCO)[C@@]12C(=O)Nc1ccc(C#CC3=CCCCC3)cc12`, for which the composite z-score in test [1] was 1.57; in test [2], 1.22; in [3], 0.683; in [4], 0.9; in test [5], 1.21; in [6] it was 1.02. The composite z-score in test [8] is 1.12; in [9], 0.971. Further, the z-score in [7] was -1.55; in test [10] it was -1.48 (inactive).

On to `CCCCCCc1nc(CCCc2cc3c(c(CCCCCC)n2)[Si](C(C)C)(C(C)C)OC3)cc2c1[Si](C(C)C)(C(C)C)OC2`, for which the composite z-score in [1] is -0.658; in test [2], -1.19; in test [3] it was -0.0475; in test [4] it was -1.14; in test [5], 0.597; in test [6], -0.13. Also, the composite z-score is 0.0479 in test [8] and -0.973 in [9]. Moreover, the z-score in test [7] was 0.531; in test [10] it was 0.651 (inactive).

As for `O=C(NCc1ccccc1)[C@]1(CCS(=O)(=O)c2ccccc2)N=C(c2ccc(OCCCO)cc2)O[C@@H]1c1ccccc1`, the composite z-score in test [1] was 1; in test [2], 1.18; in test [3], 0.471; in test [4], 0.939; in test [5] it was 0.919; in test [6], -0.0072. For the same molecule, the composite z-score is 0.469 in test [8] and 0.785 in [9]. Also, the z-score in test [7] was -0.864; in [10], 0.781 (inactive).

On to `CC1=C2[C@@H](CCc3ccccc3)OB(O)C[C@@H]2n2c(=O)n(-c3ccccc3)c(=O)n2C1`, for which the composite z-score in test [1] came out at 0.324; in test [2], 0.479; in test [3], 0.233; in test [4] it was 0.923; in [5], 0.794; in test [6], 0.618. Besides, the composite z-score stood at 0.897 in test [8] and 0.0099 in test [9]. Besides, the z-score is 0.235 in [7] and -0.85 (inactive) in test [10].

On to `O=C1O[C@H](c2ccccc2)[C@H](c2ccccc2)N2[C@H]1[C@@H](C(=O)O)[C@]1(C(=O)Nc3ccc(C#CC4(O)CCCCCC4)cc31)[C@H]2c1ccc(OCCO)cc1`, for which the composite z-score in test [1] was 1.5; in test [2], 1.25; in [3] it was 0.115; in test [4] it was 0.979; in test [5] it was 0.196; in test [6], -0.333. Besides, the results for the composite z-score in test [8] and in test [9] were 0.473 and 0.942, respectively. Moreover, the z-score in test [7] was -1.42; in [10] it was -2.75 (inactive).

For the molecule `Cc1ccc(S[C@]2(C(=O)NC3CC3)CC(=O)N(C3CCCCC3)[C@@H]2c2ccc(CO)cc2I)cc1`, the composite z-score turned out to be 0.104 in [1]; 1.21 in [2]; 0.176 in test [3]; 0.304 in test [4]; 1.26 in test [5]; 0.341 in [6]. Also, the figures for the composite z-score in test [8] and in [9] were 0.87 and 0.368, respectively. For the same molecule, the z-score in test [7] is 1.69; in test [10], 1.06 (inactive).

In the case of `CC1CC/C=C\[C@H]2OC34C=CCN(Cc5ccccc5)C(=O)[C@H]3N(CCCCCO)C(=O)[C@@H]4C2C(=O)O1` (stereo not given in full), the composite z-score in test [1] was 0.15; in [2], -0.825; in test [3], 1.19; in test [4], -0.985; in [5] it was -0.599; in test [6], -0.754. Further, the figures for the composite z-score in [8] and in test [9] were -0.812 and -0.494, respectively. The z-score was 1.37 in test [7] and -0.763 (inactive) in [10].

As to `CCOC(=O)C1=CCC(c2ccc(C#N)cc2)N(S(=O)(=O)c2ccc(C)cc2)C1` (stereo not given), the composite z-score in [1] was found to be 1.64; in test [2] it was 1.2; in test [3], 0.047; in test [4], 0.824; in test [5], 0.552; in [6], 0.168. Further, the composite z-score in [8] was -0.303; in test [9], 1.19. Also, the z-score in test [7] is -0.142; in test [10], 0.115 (inactive).

On to `CCOC(=O)C1=C[C@@H](C(C)C)N(S(=O)(=O)c2ccc(C)cc2)[C@H]1c1ccc(C(C)C)cc1`, for which the composite z-score in test [1] was 0.408; in [2], 1.15; in test [3], 1.54; in [4], 0.915; in test [5], 1.23; in test [6], -0.067. Also, the composite z-score in test [8] came out at 0.752; in test [9], 0.734. Moreover, the z-score in [7] was 2.96; in test [10], 2.41 (inactive).

With `COCCOC(=O)N1C(=O)[C@@]2(c3cc(C#CCNC(N)=O)ccc31)[C@H](c1ccccc1OCCO)N1[C@H](c3ccccc3)[C@H](c3ccccc3)OC(=O)[C@H]1[C@@H]2C(N)=O`, the composite z-score in test [1] turned out to be 0.208; in test [2], 1.15; in test [3], 0.189; in [4], 0.963; in [5], 1.25; in test [6], 0.917. Moreover, the values for the composite z-score in [8] and in [9] were 0.782 and 0.305, respectively. Moreover, the z-score in test [7] is -1.24; in [10] it was -0.868 (inactive).

`O=C1OCCC=C[C@H]2OC34C=CCN(Cc5ccccc5)C(=O)[C@H]3N(CCCCCCO)C(=O)[C@@H]4C12` (stereo not given in full): the composite z-score is 0.0899 in test [1]; -0.374 in [2]; -0.574 in test [3]; -0.873 in [4]; -0.0109 in test [5]; -1.02 in test [6]. The composite z-score in test [8] is 0.798; in test [9], -0.828. Besides, the z-score is 0.544 in test [7] and 0.467 (inactive) in test [10].

The values are drawn from PubChem BioAssay.
